This is a sample that favours compounds with a hit; in the whole collection about 18% have one here.
TDP1 block = inhibitors of human tyrosyl-DNA phosphodiesterase TDP1 | Q9NUW8 | recombinant TDP1, AlphaScreen DNA substrate cleavage | Potency, µM (titrated, usually from 130 µM), without a hit: at the top dose activity change, negative = inhibition, hits mostly inhibitors | 0.28% of 350,000 active | AID 485290; also: potency is read from the fitted curve at half-maximal effect; nearly all actives have a fitted effect of over 40% in size
Target sequence (Q9NUW8 whole entry, looked up): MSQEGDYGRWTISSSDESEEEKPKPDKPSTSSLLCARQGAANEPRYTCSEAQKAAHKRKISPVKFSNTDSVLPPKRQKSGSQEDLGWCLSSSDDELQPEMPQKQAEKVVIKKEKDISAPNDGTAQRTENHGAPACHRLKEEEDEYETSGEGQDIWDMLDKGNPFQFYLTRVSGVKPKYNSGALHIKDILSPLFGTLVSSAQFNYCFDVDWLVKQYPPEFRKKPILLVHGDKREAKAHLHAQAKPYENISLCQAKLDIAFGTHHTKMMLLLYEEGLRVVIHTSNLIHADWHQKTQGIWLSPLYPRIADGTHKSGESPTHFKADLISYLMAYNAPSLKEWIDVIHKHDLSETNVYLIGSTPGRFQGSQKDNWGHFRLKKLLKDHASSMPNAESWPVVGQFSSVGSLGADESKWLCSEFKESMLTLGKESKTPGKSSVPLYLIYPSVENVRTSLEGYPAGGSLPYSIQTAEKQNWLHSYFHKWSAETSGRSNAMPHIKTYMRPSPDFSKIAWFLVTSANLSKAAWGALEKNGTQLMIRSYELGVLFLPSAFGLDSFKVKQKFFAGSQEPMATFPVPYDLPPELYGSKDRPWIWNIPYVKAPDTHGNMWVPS
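Here, a 5' biotin and 3' phosphotyrosine-FITC DNA oligonucleotide reports Tdp1 activity: intact substrate bridges AlphaScreen beads, while cleavage leaves a 3' phosphate and drops signal. All incubations at room temperature.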
CtBP-E1A blk = CtBP/E1A binding inhibition. AlphaScreen GST-E1A/His-CtBP binding, 1536-well; active compounds read low. activity change, % (test concentration not listed). 0.49% of 340,000 active. AID 651724; in the data active = activity change below about -65%; inconclusive = mostly about -30% to -63%
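Protein mix (5X: 125 nM each GST-E1A, His-CtBP) was incubated with pinned compound 2 h at 37 deg C in dark, in 50 mM Tris pH 8.0 buffer with 300 mM NaCl. Glutathione donor and nickel acceptor beads followed; AlphaScreen signal read after 1 h.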
IL-1B inflam inh = inflammasome signaling inhibition, IL-1 beta readout; THP-1 LPS/ATP IL-1B secretion, AlphaLISA, 16 h; active compounds read low; activity change, % at 57.5 µM; 4.7% of 360,000 active; AID 743279; in the data active = activity change below about -50%; inconclusive = mostly about -30% to -49%
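Secreted IL-1B measured by AlphaLISA bead assay after 16 h compound exposure of THP-1 cells; compounds (final up to 57.5 uM) added 1 h before LPS (250 ng/mL) and ATP (1.25 mM) stimulation; lower signal means less secretion.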
TDP1 cell noCPT = qHTS for Inhibitors of human tyrosyl-DNA phosphodiesterase 1 (TDP1): qHTS in cells in absence of CPT; DT40 Tdp1-/- hTDP1 cells, no CPT, ATP luminescence, 48 h; Potency, µM (series often up to 46.2 µM), without a hit: at the highest dose activity change, negative = growth inhibition, actives largely listed as inhibitors; 15% of 420,000 active; also: potency is read from the fitted curve at half-maximal effect; nearly all actives have a fitted effect of over 55% in size
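Growth kinetics read by CellTiter-Glo luminescence after ≥48 hr at 37 °C. Cells: DT40 Tdp1-/- stably carrying human TDP1, 400 per well, compound exposure in the absence of CPT (DMSO vehicle).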
DT40 TDP1 CPT = DT40-hTDP1 cell growth loss with CPT; chicken DT40 Tdp1-/-;hTDP1 cells + 20 nM CPT, ATP luminescence, 48 h; Potency, µM (titrated, usually from 46.2 µM), inactives show at the top dose activity change, negative = growth inhibition, actives largely listed as inhibitors; 12% of 420,000 active; AID 686979; also: potency is read from the fitted curve at half-maximal effect; nearly all actives have a fitted effect of over 55% in size
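Cell growth measured by CellTiter-Glo luminescence after a minimum 48 h, 37 C compound exposure with 20 nM CPT in Tdp1-knockout DT40 cells stably expressing hTDP1, seeded 400/well; qHTS titration format.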
Six1-Eya2 inh = blocks human Six1 binding to Eya2 | Q15475+O00167 | AlphaScreen GST-Six1/His-Eya2 binding, biochemical; active compounds read low | activity change, % (no concentration beside the values) | 0.56% of 360,000 active | AID 651725; in the data active = activity change below about -65%; inconclusive = mostly about -30% to -63%
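AlphaScreen with GST-Six1 and His-Eya2 (5X mix: 250 nM and 500 nM), glutathione donor and nickel acceptor beads; buffer 50 mM Tris pH 8.0, 300 mM NaCl, 1 mM TCEP; 1 h at 37 C in the dark.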
* = called active by the depositor; ? = inconclusive; nt = no result given; [ ] = remark or other dose. Unless noted, calls follow the shape of the dose curve; as a rule, active = well fitted curve in the direction sought with a large enough effect; inconclusive = small, poorly fitted or top-dose-only effect, or another doubt; inactive = no such curve, though single readings can be large; an effect the other way counts as inactive or inconclusive. % is scaled to controls: 0 for no effect and ±100 for the full control effect.

SMILES	TDP1 block	CtBP-E1A blk	IL-1B inflam inh	TDP1 cell noCPT	DT40 TDP1 CPT	Six1-Eya2 inh
O=C(Nc1cc(F)cc(F)c1)c1ccc(NCCCN2CCCCCC2)c([N+](=O)[O-])c1	6%	-12	-76*	?	?	-30
COc1ccc2oc(-c3ccc(NC(=O)c4ccc(N5CCOCC5)c([N+](=O)[O-])c4)cc3)nc2c1	2%	-4	6	2.1µM*	?	-3
COc1cccc(C(C(=O)NCc2ccccc2)N2CCN(CCN3CCOCC3)CC2)c1OC (stereo not drawn)	nt	0	0	-3%	-6%	15
CCOC(=O)CSc1nc2sc(C)c(C)c2c(=O)n1C	0%	-3	13	-24%	?	2
Cc1cc(C(=O)NC2CCCN(Cc3ccc(Cl)cc3)C2)n(C)n1 (stereo not drawn)	3%	0	7	?	?	0
Cc1ccnc(NS(=O)(=O)c2ccc(NC(=O)c3cncc(Br)c3)cc2)n1	-2%	-6	-9	?	-1%	9
Cn1c(=O)c2c(nc(SCC(=O)Nc3ccccc3F)n2Cc2ccccc2F)n(C)c1=O	8%	nt	nt	2.9µM*	-27%	nt
COc1ccc2[nH]c3c(c2c1)CCN1C(=O)N([C@@H](C)C(=O)NC2CC2)C(=O)[C@]31C	nt	-1	10	?	-26%	-8
NC(=O)COc1ccc(/C=C2\C(=O)ON=C2c2ccccc2)cc1	-1%	7	?	15µM*	16µM*	-2
COc1ccc(-c2cccc([C@H]3[C@@H]4C=CC[C@@H](C)[C@@H]4C(=O)N3Cc3ccccc3)c2)cc1	-2%[56.1 µM]	-7	-23	21µM*	23µM*	-10
O=C(Cc1ccc(-c2ccccc2)cc1)NCc1ccccc1	0%	1	4	0.46µM*	0.52µM*	1
CN1CCN(C(=O)c2ccc(S(=O)(=O)c3ccc(Br)cc3)cc2)CC1	3%	1	6	18µM*	?	-3
Cc1nc2ccccc2n1C1CCN(CC(=O)Nc2ccccc2Br)CC1	0%	0	-51*	13µM*	?	-1
COc1ccc(NC(=O)N2CCN(S(C)(=O)=O)CC2)c(OC)c1	5%	nt	-2	-19%	21%	12
Cc1cc2cc(CN(CC3CCCO3)C(=S)Nc3ccccc3)c(=O)[nH]c2cc1C (stereo not drawn)	7%	-1	-15	5.8µM*	6.5µM*	-13
COCCNc1ncnc2c1ncn2[C@H]1CN(Cc2ccc(Cl)cc2)C[C@@H](CO)O1	nt	1	11	-12%	-30%	6
COC(=O)c1c(C)oc2c1cc(NS(=O)(=O)c1ccc(C(=O)O)cc1)c1ccccc12	nt	-12	19	6%	-16%	-27
COc1cccc(-c2cc(C(=O)O)c3cc4ccccc4cc3n2)c1OC	nt	-3	15	-18%	-10%	1
NC(=S)N=Nc1c(O)n(Cc2ccccc2)c2ccccc12	3%	2	11	6.5µM*	5.8µM*	3
CC(=O)NC1C2CN3CCN(C2)CC1(Cc1ccccc1)C3 (stereo not drawn)	3%	-7	0	6%	-5%	11
O=C(NNc1nc2c(F)cccc2s1)C1COc2ccccc2O1 (stereo not drawn)	2%	3	-13	-9%	?	-1
CCOc1ccc(NC(=O)CCSc2nc3c(c(CC)c2C#N)C(=O)CC(C)(C)C3)cc1	-1%	-2	-15	21µM*	?	-1
COc1ccc(C/C(N)=N/OC(=O)Cc2ccc(OC)c(OC)c2)cc1	2%	12	-6	-25%	?	6
Cc1noc(C)c1S(=O)(=O)N(CC(=O)NCCc1ccccc1)c1ccc(C(C)C)cc1	4%	nt	17	?	-26%	5
O=C1SC(c2ccccc2)=C/C1=C\N1CCCCC1	10%	-16	-24	-13%	-8%	-15
SMILES	TDP1 block	CtBP-E1A blk	IL-1B inflam inh	TDP1 cell noCPT	DT40 TDP1 CPT	Six1-Eya2 inh
CCC(Cn1nnc2ccccc2c1=O)NC(=O)Nc1ccccc1OC (stereo not drawn)	7%	nt	nt	?	?	nt
COc1ccccc1N1CCN(C(=O)CCNS(=O)(=O)c2cc(Br)cnc2N)CC1	4%	-4	2	?	18µM*	0
CC[C@H](C)[C@@H](NC(=O)O[C@H]1C(=O)c2cc(OC)ccc2O[C@@H]1c1ccc(OC)c(Br)c1)C(=O)OC	8%	nt	nt	nt	nt	nt
CCCCNC(=O)c1nc(C2CCN(S(=O)(=O)c3cccc(C(F)(F)F)c3)CC2)oc1-c1ccccc1	nt	13	13	8.2µM*	9.2µM*	13
OCC1(Cc2cccc(F)c2)CCN(Cc2ccc3cccc(F)c3n2)CC1	0%	1	-72*	?	?	4
[O-]/[N+](=C\c1cccc(Br)c1)c1ccccc1	-11%	5	-13	?	?	-1
COc1cc(C=C2NC(=O)NC2=O)ccc1O	nt	-14	-18	?	1%	-25
Cc1cccc(C)c1NC(=O)C(c1ccccc1)N1CCN(c2ccc(F)cc2)CC1 (stereo not drawn)	nt	5	7	-23%	?	0
COc1cc(-c2cnc3c(NC=O)cc(-c4ccsc4)cn23)cc(OC)c1OC	nt	?	135	0.16µM*	0.18µM*	-28
CCOc1cc(/C=N\NC(=O)c2ccc(NC(=O)C(C)(C)C)cc2)ccc1OC(=O)c1cccc(C)c1	7%	-1	117	8.2µM*	12µM*	0
Cc1ccc(CSc2nc3ccc(NC(=O)COc4ccccc4)cc3s2)cc1	8%	nt	nt	?	15µM*	nt
CCN(CC)C(=O)[C@H]1C[C@H](CC(=O)NCc2ccco2)C(=O)N2CCc3c([nH]c4ccc(Cl)cc34)[C@]12C	3%[56.1 µM]	-7	-5	16µM*	16µM*	-2
C[C@H](CO)N1C[C@H](C)[C@@H](CN(C)Cc2ccc(Cl)c(Cl)c2)Oc2c(NS(=O)(=O)c3cn(C)cn3)cccc2C1=O	5%	7	16	?	7%	5
CC(C)N1CCC1(C)C(=O)Nc1cccc2ccccc12 (stereo not drawn)	nt	6	12	?	?	6
Cc1cccc(NC(=O)CN2CCN(C(=O)CNC(=O)Cc3cccc4ccccc34)CC2)c1C	0%	11	20	10µM*	23µM*	3
Cc1ccc([N+](=O)[O-])c(C)c1	6%	nt	nt	nt	nt	nt
O=C(Nc1nc(-c2ccc(S(=O)(=O)N3CCCC3)cc2)cs1)C1COc2ccccc2O1 (stereo not drawn)	6%	-1	-29	7.3µM*	9.2µM*	5
CCCCCCn1c(N2CCN(c3ccccc3)CC2)nc2c1c(=O)[nH]c(=O)n2C	0%	-2	?	?	23µM*	-3
Cc1ccsc1C1Nc2ccccc2-c2nc3ccccc3n21 (stereo not drawn)	-5%	7	-11	?	?	-2
NC(=O)CC(NC(=O)c1ccccc1)c1ccc(N2CCN(c3ccccn3)CC2)c([N+](=O)[O-])c1 (stereo not drawn)	nt	-6	2	21µM*	21µM*	1
Cc1cc(C)n(-c2ccc3nnc(C)n3n2)n1	-1%	-2	9	1%	-2%	-13

Screening results deposited in PubChem BioAssay by National Center for Advancing Translational Sciences (NCATS).
